MARV entry inh: blocks Marburg virus binding or cell entry. Marburg virus pseudotype entry/binding inhibition, cell-based. Potency, µM (top dose mostly 49.2 µM), for inactives: top-dose activity change, negative = inhibition, most hits filed as inhibitors. actives 6.5% (n = 18,000). AID 720532
LASV entry inh: blocks Lassa virus binding or cell entry. Lassa virus pseudotyped entry inhibition, cell-based qHTS. Potency, µM (titrated, usually from 49.2 µM), inactives show at the top dose activity change, negative = inhibition, actives largely listed as inhibitors. actives 4.1% (n = 18,000)
* = called active by the depositor; ? = inconclusive; / = no result shown; ! = not confirmed by another sample; [ ] = remark or other dose. Compounds with a hit are over-represented: about 8.6% of the library has one in this group of screens. Calls come from the whole dose curve; tested in HEK293 cells. % is set by controls: 0 for no effect and ±100 for the full control effect; potency is the fitted concentration of half-maximal effect.

SMILES	MARV entry inh	LASV entry inh
NC(N)=NCCC[C@H](NC(=O)[C@H](Cc1ccccc1)NC(=O)[C@@H]1CCCN1C(=O)[C@H](CO)NC(=O)[C@H](Cc1ccccc1)NC(=O)CNC(=O)[C@@H]1CCCN1C(=O)[C@@H]1CCCN1C(=O)[C@@H](N)CCCN=C(N)N)C(=O)O	1%	4%
Cc1c(C)n(CCN(C)C)c2ccc(C(=O)OCCN(C)C)cc12	4µM*	32µM*
COC(=O)[C@@H](c1ccccc1Cl)N1CCc2sccc2C1	16%	-3%
CC(=O)OC1CC(OC(C)=O)[C@]2(C)C(CC(=O)[C@]3(C)C2CC[C@@]2(C)C(c4ccoc4)OC(=O)C4O[C@@]423)C1(C)C (stereo partly drawn)	5%	-17%
Oc1ccc(/C=C/c2cc(O)cc(O)c2)cc1	7.1µM*	7.9µM*
NCCCCCCNS(=O)(=O)c1cccc2c(Cl)cccc12	18µM*!	?
CC[C@@]1(O)C(=O)OCc2c1cc1n(c2=O)Cc2cc3ccccc3nc2-1	2.2µM*	?
CSc1ncccc1C(=O)N1CCOc2ccc(C(C)(O)CCn3cccn3)cc2C1 (stereo not drawn)	-15%	6%
CC(C)N1C[C@@H](Sc2ccccn2)C[C@H]1C(=O)Nc1ccc2c(c1)Nc1ccccc1CC2	-2%	-21%
O=C(O)Cc1ccc(O)c(O)c1	8%	-18%
N[C@H](C(=O)O)C1C(C(=O)O)C1C(=O)O (stereo partly drawn)	11%	24%
O=c1c2nc(Br)n([C@@H]3O[C@@H]4CO[P@@](O)(=S)O[C@H]4[C@H]3O)c2nc2[nH]c(-c3ccccc3)cn12	3%	-5%
CCN(CC)C(C)CN1c2ccccc2Sc2ccccc21 (stereo not drawn)	1.6µM*	14µM*
Nc1nc2c(ncn2C2OC(COC(=O)c3ccccc3)C(OC(=O)c3ccccc3)C2OC(=O)c2ccccc2)c(=O)[nH]1 (stereo not drawn)	-28%	11µM*
CC(CN(C)C)CN1c2ccccc2S(=O)(=O)c2ccccc21 (stereo not drawn)	?	-5%
CCC1CN(CC(=O)N(C)Cc2nc3ccccc3[nH]2)Cc2cc(OC)ccc2O1 (stereo not drawn)	-13%	-2%
CN1CCN(C2=Nc3cc(Cl)ccc3Nc3ccccc32)CC1	10µM*	8.9µM*!
CC(=O)NC1C(O)C[C@@](O)(C(=O)O)OC1[C@@H](O)C(O)CO (stereo partly drawn)	9%	4%
O=C(Cc1ccc(Cl)c(Cl)c1)N1CCCCC1CN1CCCC1 (stereo not drawn)	7.9µM*	?
COc1ccc(O[C@H]2C=C[C@@H](c3ccccc3)O[C@H]2COC(=O)CCC(C)=NO[C@@H](C)c2cc(-c3c(C)cc(C)cc3C)no2)cc1	3%[8.59 µM]	-16%[8.59 µM]
CSc1ccc2c(c1)N(CCC1CCCCN1C)c1ccccc1S2 (stereo not drawn)	7.9µM*	22µM*
C=C1c2cccc(OC)c2O[C@H](C(=O)OCC)[C@@H]1CCC(C)C	0%	4%
COc1ccc2cc3[n+](cc2c1OC)CCc1cc2c(cc1-3)OCO2	10µM*!	11µM*!
O=C(c1ccc(OCCN2CCCCC2)cc1)c1c(-c2ccc(O)cc2)sc2cc(O)ccc12	14µM*	32µM*!
O=S(=O)(O)c1ccc(Nc2ncnc3c2ncn3[C@@H]2O[C@H](CO)[C@@H](O)[C@H]2O)cc1	17%	-13%
SMILES	MARV entry inh	LASV entry inh
Cc1nc(NCc2c(F)cccc2F)sc1-c1ccn(CCN2CCOCC2)n1	4%	4%
C[C@H]1CC[C@H]2C(=O)NC[C@H](O)CN2[C@H]1c1ccc(Br)cc1	-10%[8.59 µM]	11%[8.59 µM]
NCCCC[C@H](NC(=O)[C@H](Cc1ccccc1)NC(=O)[C@H](CCCN=C(N)N)NC(=O)[C@@H](N)Cc1ccc(O)cc1)C(N)=O	15%	-3%
Cc1ncc2c(c1CNC(=O)c1cncs1)CCN(C(=O)c1cc(F)c(F)cc1F)C2	-4%	1%
CSCC[C@@H]1NC(=O)[C@@H](NC(=O)[C@H](CCCNC(=N)N)NC(=O)[C@H](CC(C)C)NC(=O)[C@H](CCSC)NC(=O)[C@H](CC(=O)O)NC(=O)[C@H](Cc2ccccc2)NC(=O)[C@@H](N)CC(=O)O)CSSC[C@@H](C(=O)N[C@@H](Cc2c[nH]c3ccccc23)C(=O)N[C@@H](CCC(N)=O)C(=O)N[C@H](C(=O)O)C(C)C)NC(=O)[C@@H]2CCCN2C(=O)[C@H](CCCNC(=N)N)NC(=O)[C@H](Cc2ccc(O)cc2)NC(=O)[C@H](C(C)C)NC(=O)[C@H](CCCNC(=N)N)NC(=O)CNC(=O)[C@H](CC(C)C)NC1=O	7%	6%
CCSc1nnc(C(C)NS(=O)(=O)c2cccc(Cl)c2C)n1C (stereo not drawn)	-2%	-5%
COC(=O)[C@H](C=C[C@H](C)Cc1cc(Br)cc(OCc2ccccc2)c1OC)OCc1ccccc1	-15%[8.59 µM]	5%[8.59 µM]
COc1cc2c3cc1Oc1c(OC)c(OC)cc4c1[C@@H](Cc1ccc(O)c(c1)Oc1ccc(cc1)C[C@@H]3N(C)CC2)N(C)CC4	2.8µM*	11µM*
COC1=C(C(=O)c2ccccc2)C(=O)[C@@]2(CC=C(C)C)C[C@@H]([S+](=O)([O-])c3ccccc3)C(C)(C)[C@@]1(CC=C(C)C)C2=O	-17%[8.59 µM]	/
CCN(CC)CCOCCOC(=O)C1(c2ccccc2)CCCC1	7.1µM*!	1%
O=C1NC(=O)C(c2cccc(Cl)c2)=C1Nc1ccc(Cl)c(C(=O)O)c1	-38%	17%
COC(=O)/C=C/c1ccc(C(=O)NCC(=O)N[C@@H](CCC(=O)OC)C(=O)N[C@@H](CC(C)C)C(N)=O)cc1	2%	0%
CCN1C(=O)[C@@H]2[C@H]3[C@H](O)[C@H](O)CC(=NO[C@@H](C)c4cc(-c5c(C)cc(C)cc5C)no4)[C@@H]3CC[C@H]2C1=O	-13%[8.59 µM]	-2%[8.59 µM]
CCCCCCC(=O)O[C@H]1CC[C@H]2[C@@H]3CCc4cc(O)ccc4[C@H]3CC[C@]12C	4%	32µM*
COc1cc(NC(C)CCCN)c2ncccc2c1 (stereo not drawn)	?	7%
CCN(CC)C(=O)c1cc(S(=O)(=O)Cc2ccccc2)c(N2CCC(c3ccccc3)CC2)cc1N(CC)CCN(C)C	5µM*	14µM*
CC1(C)C(=O)C=C[C@@]2(C)C1CC(O)[C@]1(C)C2CC[C@@]2(C)C(c3ccoc3)OC(=O)C3O[C@]312 (stereo partly drawn)	13µM*	?
Oc1ccc2[nH]cc(CCCCN3CC=C(c4ccccc4)CC3)c2c1	20µM*	-16%
CC(C)(C)OC(=O)NCCCCC1=CC2=CC(=O)C(C)(OC(=O)C3CCCC3)C(=O)C2=CO1 (stereo not drawn)	8%	-2%
CNc1ccc2oc(C[C@@H]3OC4(CC[C@@H]3C)O[C@H]([C@@H](C)C(=O)c3ccc[nH]3)[C@H](C)C[C@H]4C)nc2c1C(=O)O (stereo partly drawn)	2.8µM*	2.8µM*
O=C(Nc1ccccc1)OCC(CN1CCCCC1)OC(=O)Nc1ccccc1 (stereo not drawn)	13µM*	-13%
CCCN(CCC)Cc1cc(=O)oc2ccccc12	15%	26%
CC(=O)OC[C@H]1O[C@H](CCON=C(C)CCN2CCCc3nc(C)c(C)cc32)C=C[C@H]1OC(C)=O	-28%[8.59 µM]	-19%[8.59 µM]
Cc1nc2ccccn2c(=O)c1CCN1CCC(C(=O)c2ccc(F)cc2)CC1	?	6%
CC[C@]1(O)CC2CN(CCc3c([nH]c4ccccc34)[C@@](C(=O)OC)(c3cc4c(cc3OC)N(C)[C@H]3[C@@](O)(C(N)=O)[C@H](O)[C@]5(CC)C=CCN6CC[C@]43[C@@H]65)C2)C1 (stereo partly drawn)	?	-34%
